# According to the supplement of paper PMC8975748:
# Counter-ions that a name gives are not always drawn.
# System: Saccharomyces cerevisiae BY4741 SeMeCo community
# Test: z-score of subpopulation abundance vs DMSO median, subpopulation auxotrophic for HLU; higher = larger share of this subpopulation than in DMSO controls
# Conditions: 10 µM; 24 h; SM minimal medium; subpopulation (auxotrophy): HLU
# Description: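 Fluorescent four-plasmid SeMeCo (self-establishing metabolically cooperating S. cerevisiae BY4741 community; plasmids pH-mRuby2, pL-mWasabi, pU-eCFP, pM-TagRFP657) was grown 24 h in minimal SM medium with each Selleck FDA-approved drug at 10 µM in 384-well plates. Cells were fixed and imaged by high-content confocal microscopy. For each auxotrophic subpopulation (and the prototroph), a z-score gives the deviation from the DMSO vehicle-control population median.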
row,Structure (SMILES),z-score of subpopulation abundance
1,NC[C@H]1O[C@H](O[C@H]2[C@H](O)[C@@H](O[C@H]3O[C@H](CO)[C@@H](O)[C@H](N)[C@H]3O)[C@H](N)C[C@@H]2N)[C@H](N)C[C@@H]1O [Tobramycin],-0.41
2,C[C@]12CC[C@@H]3c4ccc(O)cc4CC[C@H]3[C@@H]1CCC2=O [Estrone],-0.08
3,CCCCN1CCCC[C@H]1C(=O)Nc1c(C)cccc1C [Levobupivacaine HCl],-0.48
4,Cc1nnc(SCC2=C(C(=O)O)N3C(=O)[C@@H](NC(=O)Cn4cnnn4)[C@H]3SC2)s1 [Cefazolin Sodium],0.52
5,CCN(CC)CCOc1ccc(C(=C(Cl)c2ccccc2)c2ccccc2)cc1 [Clomifene citrate],2.19
6,N#C/C(=C1/SC[C@@H](c2ccc(Cl)cc2Cl)S1)n1ccnc1 [Luliconazole],5.26
7,CN(C)C[C@@H]1CCn2cc(c3ccccc32)C2=C(C(=O)NC2=O)c2cn(c3ccccc23)CCO1,1.21
8,COc1cc(NC(C)CCCN)c2ncccc2c1 (stereo not given) [Primaquine Diphosphate],-0.39
9,O=C(Cn1cnnn1)N[C@@H]1C(=O)N2C(C(=O)O)=C(CSc3nncs3)CS[C@H]12 [Ceftezole],-0.25
10,CS(=O)(=O)Nc1ccc([N+](=O)[O-])cc1Oc1ccccc1 [Nimesulide],0.61
11,CC1(C)S[C@@H]2[C@H](NC(=O)Cc3ccccc3)C(=O)N2[C@H]1C(=O)O [Benzathine penicilline],-0.11
12,CCC1(c2ccccc2)C(=O)NCNC1=O [Primidone],-0.29
13,CC(C[N+](C)(C)C)OC(N)=O (stereo not given) [Bethanechol chloride],1.45
14,O=C(O)Cc1ccccc1Nc1c(Cl)cccc1Cl [Diclofenac Diethylamine],-0.36
15,CCCCCOc1ccc(-c2ccc(-c3ccc(C(=O)N[C@H]4C[C@@H](O)[C@@H](O)NC(=O)[C@@H]5[C@@H](O)[C@@H](C)CN5C(=O)[C@H]([C@@H](C)O)NC(=O)[C@H]([C@H](O)[C@@H](O)c5ccc(O)cc5)NC(=O)[C@@H]5C[C@@H](O)CN5C(=O)[C@H]([C@@H](C)O)NC4=O)cc3)cc2)cc1,21.5
16,CCN(CC)CCOCCOC(=O)C1(c2ccccc2)CCCC1 [Pentoxyverine Citrate],-0.39
17,C1CCN2C[C@@H]3C[C@@H](CN4CCCC[C@@H]34)[C@H]2C1 [(-)-Sparteine Sulfate],-0.52
18,CCn1cc(C(=O)O)c(=O)c2cc(F)c(N3CCN(C)CC3)cc21 [Pefloxacin Mesylate Dihydrate],0.03
19,O=c1c(-c2ccc(O)cc2)coc2c([C@@H]3O[C@H](CO)[C@@H](O)[C@H](O)[C@H]3O)c(O)ccc12 [Puerarin],0.12
20,Cc1c(-c2ccccc2)oc2c(C(=O)OCCN3CCCCC3)cccc2c1=O [Flavoxate HCl],1.32

row,Structure (SMILES),z-score of subpopulation abundance
1,CCCCN(CCCC)CC(O)c1cc(Cl)cc2c1-c1ccc(Cl)cc1/C2=C/c1ccc(Cl)cc1 (stereo not given) [Lumefantrine],-0.32
2,C[n+]1ccccc1C=NO [Pralidoxime Iodide],-0.23
3,O=C1CN(/N=C/c2ccc(-c3ccc([N+](=O)[O-])cc3)o2)C(=O)N1 [Dantrolene sodium],-0.91
4,O=C1[C@@H]2[C@H]3CC[C@H](C3)[C@@H]2C(=O)N1C[C@@H]1CCCC[C@H]1CN1CCN(c2nsc3ccccc23)CC1 [lurasidone],-0.09
5,CC(=O)O[C@H]1C[C@@H]2CC[C@@H]3[C@H](CC[C@@]4(C)[C@H]3C[C@H]([N+]3(C)CCCCC3)[C@@H]4OC(C)=O)[C@@]2(C)C[C@@H]1N1CCCCC1 [Vecuronium Bromide],-0.64
6,COc1ccc(C(Cl)=C(c2ccc(OC)cc2)c2ccc(OC)cc2)cc1 [Chlorotrianisene],1.95
7,NCCc1ccc(O)c(O)c1 [Dopamine HCl],-0.89
8,COc1cc2c(cc1OC)-c1cc3ccc(OC)c(OC)c3c[n+]1CC2 [Palmatine],1.86
9,CN(C)[C@@H](CCOc1cccc2ccccc12)c1ccccc1 [Dapoxetine HCl],1.25
10,Nc1nc2c(ncn2COC(CO)CO)c(=O)[nH]1 [Ganciclovir],0.54
11,CCC(C)(C)C(=O)O[C@H]1C[C@@H](C)C=C2C=C[C@H](C)[C@H](CC[C@@H]3C[C@@H](O)CC(=O)O3)[C@H]21 [Simvastatin],3.09
12,COc1ccc(C(=O)NCc2ccc(OCCN(C)C)cc2)cc1OC [Itopride hydrochloride],0.07
13,Clc1ccc2c(N3CCN(CCCN4CCN(c5ccnc6cc(Cl)ccc56)CC4)CC3)ccnc2c1 [Piperaquine phosphate],0.33
14,CO/N=C(\C(=O)N[C@@H]1C(=O)N2C(C(=O)O)=C(Cn3ccc(=N)n3CCO)CS[C@H]12)c1csc(N)n1 [Cefoselis Sulfate],-0.33
15,CCCN[C@H]1CCc2nc(N)sc2C1 [Pramipexole 2HCl Monohydrate],-0.47
16,CCCCCOc1ccccc1/C(=C\SC)n1ccnc1 [Neticonazole Hydrochloride],2.52
17,OCCN1CCN(CCCN2c3ccccc3Sc3ccc(C(F)(F)F)cc32)CC1 [Fluphenazine dihydrochloride],1.24
18,CCCCc1oc2ccccc2c1C(=O)c1cc(I)c(OCCN(CC)CC)c(I)c1 [Amiodarone HCl],4.05
19,C=CC(C)(O)CCC=C(C)C (stereo not given) [Linalool],-0.06
20,CCC(C)(C)c1ccc(CC(C)CN2C[C@@H](C)O[C@@H](C)C2)cc1 (stereo not given in full) [Amorolfine HCl],2.33
